Assay results: PubChem BioAssay AID592 (National Center for Advancing Translational Sciences (NCATS), 2007)
Several values for one entry are separate records, joined by “and”; a condition that tells them apart may be missing. Equal entries are not always repeated. In all, about 59,000 compounds went through this assay and fewer than 10 were called active. How the calls were made is not given here. These entries were drawn from the full list.

Test: qHTS Assay for Spectroscopic Profiling in A647 Spectral Region
Settings: Compound fluorescence, A647 channel (570/671 nm), Tris buffer; stronger effect = higher value
Source text: NIH Molecular Libraries Screening Centers Network [MLSCN] NIH Chemical Genomics Center [NCGC] […] Occasionally, the artifactual effect may originate from the compounds own spectral or other biophysical properties which generally tend to track its assay concentration. Pre-screening/profiling the library with respect to the compounds spectral properties should help one exclude false positives early on. While the most informative fluorescent profiling data set is obtained by performing a full excitation and emission scan of each well by using a monochromator-based plate reader, such an approach is practical only on a very limited scale as scanning each well requires long time. An alternative approach, applied here, is to perform plate reader scans using selected excitation and emission wavelength pairs to generate a multidimensional relational database that correlates compound concentration and the respective relative fluorescence intensity at a given wavelength set. A standard curve of Alexa 647 (A647) present on each plate as six-point concentration series, was used to compute a normalized fluorescence response, termed dye-equivalent concentration, for each compound at each concentration.
NCGC Assay Protocol Summary: Buffer: 100 mM Tris buffer, pH 8.0 Dye standard plate: The wells in columns 1 through 4 of a Kalypsys polypropylene 1536-well compound plate were filled with standard solutions of fluorophore corresponding to the spectral region of interest. Solutions of A647 were placed in the following wells: AC1, AD1: 3 mM, AC2, AD2: 300 uM, AC3, AD3: 30 uM, AC4, AD4: zero (DMSO), AE1, AF1: 3 uM, AE2, AF2: 900 nM, AE3, AF3: 300 nM, AE4, AF4: zero (DMSO). Assay Steps: Six uL of buffer were dispensed to 1536-well Greiner black plates. Compounds and dye standards (23 nL) were transferred via Kalypsys PinTool. The plates were incubated for 15 min at room temperature, and then read on ViewLux (Perkin-Elmer) High-throughput CCD imager using 570 nm and 671 nm excitation and emission filter set. Keywords: NIH Roadmap, MLSCN, MLI, MLSMR, qHTS, NCGC, A647, A-647, Fluorescent Profiling.

Max dye-equivalent concentration, inactive:
CCOc1cc(CO)ccc1OCC(=O)N1CCCCC1 5.6 nM, COC(=O)Nc1c(C)n(C)n(-c2ccccc2)c1=O 1 nM, CCN(CC)C(=O)C1CCC(C)(C(=O)O)C1(C)C (centres undefined) 5.6 nM, O=C(O)c1c(Br)c(Br)c(Br)c(Br)c1C1c2ccc(O)cc2Oc2cc(O)ccc21 1 nM, O=C(Nc1ccon1)c1cccc(Cl)c1 1 nM, Cc1cccc2cc(CN(Cc3ccc4c(c3)OCO4)Cc3nnnn3C3CCCC3)c(=O)[nH]c12 1 nM, COCCCn1c(CCC(=O)O)ccc1-c1ccc(F)cc1 26 nM, COCCn1nnnc1CN1CCC(NC(=O)Nc2cccc(OC)c2)CC1 41 nM, O=C(O)[C@@H](S)[C@H](S)C(=O)O 1.2 nM, COCCCNC(=O)CSc1nc2ccc(N3CCOCC3)cc2c(=O)n1CCc1ccccc1 19 nM, Cc1ccc(-c2noc(CSc3nnc(-c4ccccc4)n3C)n2)cc1 17 nM, COc1ccc(C2OC(=O)CC2C(=O)NC(C)C)cc1 (centres undefined) 2.6 nM, Cc1cc(Cl)c(S(=O)(=O)NCC2CCCO2)cc1OCC(N)=O (centres undefined) 1 nM, CC1(N2CCOCC2)CC2(O)C(=[N+]1[O-])CCc1nonc12 (centres undefined) 31 nM, Cc1ccc(C(=O)O)cc1S(=O)(=O)NCC1CCCO1 (centres undefined) 1 nM, O=C(c1ccncc1)N1CCC2(CCCN(C(c3ccccc3)c3ccccc3)C2)CC1 10 nM, C[C@@H]1CC[C@H]2[C@H](C)[C@H]3[C@H](C[C@H]4[C@@H]5CC=C6C[C@@H](O)CC[C@@]6(C)[C@@H]5C[C@@H](O)[C@]34C)N2C1 2.4 nM, Cn1nnnc1SCC(=O)N1CCN(C(c2ccccc2)c2ccccc2)CC1 1 nM, CCCC(C)n1[nH]c(=O)c2c(C)cc(C)nc21 (centres undefined) 16 nM, N#Cc1c2c(c(-c3ccccc3)[nH]c1=O)CCCC2 55 nM, Cc1ccccc1C(=O)Nc1cccc(-c2nnc(SCC(=O)O)n2C)c1 18 nM, O=C(Nc1ccccc1C(=O)N1CCOCC1)C1CCC(=O)N1C1CCCC1 (centres undefined) 14 nM, O=S(=O)(c1ccccc1)N(CC(O)CN1CCCCC1)c1ccccc1 (centres undefined) 1 nM, CCC(C)(C)n1nnnc1C(c1cccs1)N1CCN(Cc2ccccc2)CC1 (centres undefined) 35 nM, Cc1c(C(=O)Nc2ccccc2Cl)oc2ccc(S(=O)(=O)N3CCC4(CC3)OCCO4)cc12 45 nM, CCC(Oc1ccccc1)C(=O)NCc1cccnc1 (centres undefined) 1.3 nM, CC(C)OC(=O)c1sc2nc3c(cc2c1N)C(=O)CCC3 12 nM, Cn1cc(-c2nc3cncnc3n(-c3ccccc3)c2=O)c2ccccc21 1 nM, O=C(/C=N/O)Nc1ccccc1 1 nM, CCOC(=O)N1CCN(S(=O)(=O)c2ccc(C(=O)Nc3ccc(F)cc3F)cc2)CC1 29 nM, COc1ccccc1N1CCN(CCCCOc2ccc(F)cc2)CC1 1 nM, COc1ccc2nc(N3CCCC(O)C3)c(C#N)cc2c1 (centres undefined) 22 nM, CCCCN(CC)CCCNC(=O)CS(=O)(=O)Cc1nc(-c2cccc(OC)c2)oc1C 1 nM, COC(=O)c1ccccc1NC(=O)CN(Cc1ccccc1)S(C)(=O)=O 1 nM, COc1cccc(OC)c1OCCN1CCN(C(=O)c2ccco2)CC1 1 nM, Cc1cc(Cl)ccc1N1C(=O)CC(SCCC(=O)O)C1=O (centres undefined) 1 nM, COc1ccc(CC(=O)Nc2c3c(nn2-c2cccc(Cl)c2)CS(=O)C3)cc1 (centres undefined) 12 nM, Cc1c(C(=O)OCc2cc(=O)n3cc(Br)ccc3n2)oc2ccccc12 28 nM, CCOC(=O)N1CCN(C(=O)c2cn(C)c3ccc(S(=O)(=O)N4CCCC4)cc3c2=O)CC1 21 nM, Cc1cc(NC(=O)COc2ccc(Cl)cc2Cl)n(CCC#N)n1 18 nM, Cc1ccc(S(=O)(=O)NCc2cn3ccsc3n2)c(C)c1 18 nM, CCOc1cc(-c2nc3cc(C)ccn3c2NCC2CCCO2)ccc1O (centres undefined) 14 nM, CC(C)C(C(=O)NC1CCCCC1)N(CC1CCCO1)C(=O)CNS(=O)(=O)c1ccc(F)cc1 (centres undefined) 1 nM, COc1ccccc1N1CCN(c2nc3ccccc3n3nnnc23)CC1 42 nM, O=C(c1cccc(F)c1)N1CCC2(CC1)CCN(c1ccccc1)CC2 1.1 nM, COc1ccccc1CNCc1cccs1 25 nM, O=C(CN1C(=O)COc2ccccc21)NCCN1CCc2ccccc2C1 23 nM, CC(C)CCNC(=O)C(C)N(C(=O)Cn1nnc(-c2ccc(F)cc2)n1)C1CCCC1 (centres undefined) 1 nM, CN1CCN(S(=O)(=O)c2ccc(NC(=O)c3ccco3)cc2)CC1 3.8 nM, CCOC(=O)CSc1nc2sc3c(c2c(=O)[nH]1)CC(C)(C)OC3 2.2 nM, Cc1cc(=O)oc(C)c1C(=O)Nc1cnc2ccccc2c1 5.4 nM, CN(C)CCSc1nc(N)c2c3c(sc2n1)COC(C)(C)C3 6.7 nM, Cc1ccc(C(=O)CSc2nnc(Cn3nnc4ccccc43)n2C)cc1 15 nM, CCCc1cc(=O)n2[nH]c(SCc3ccccc3)nc2n1 28 nM, O=C(c1ccco1)N(Cc1nc2ccccc2c(=O)[nH]1)C1CCCC1 41 nM, COC(=O)[C@H](CCSC)NC(=O)Nc1ccc(OC)cc1 5.2 nM, CC[N+](C)(CC)CCC[n+]1c(-c2ccccc2)c2cc(N)ccc2c2ccc(N)cc21 1.7 nM, O=c1c(CCc2ccccc2)nc2cnc(N3CCNCC3)nc2n1Cc1cccs1 1 nM, O=C(OCC(=O)N1CCN(C(=O)c2ccco2)CC1)c1ccccc1Cc1ccccc1 7.2 nM, CCOc1ccccc1N=C1NC(=O)CS1 4.1 nM, CCOC(=O)C1CCN(C(c2cc3cc(C)cc(C)c3[nH]c2=O)c2nnnn2C2CCCCC2)CC1 (centres undefined) 1 nM, CCCSC1=C(C#N)C(c2ccccc2C)C(C(=O)OC)C(=O)N1 (centres undefined) 58 nM, COCC(C)n1c(SCc2ccc(C(=O)OC)o2)nc2ccccc2c1=O (centres undefined) 1.6 nM, COC(=O)c1ccc(C2CC(=O)Nc3cc(OC)c(OC)cc32)cc1 (centres undefined) 1 nM, CC(C)c1nc(N2CCOCC2)c(C#N)c2c1COC(C)(C)C2 69 nM, CCCC(=O)Nc1c(O)c2ccccc2[nH]c1=O 1 nM, C=C(C)CSc1nc(N)c2c3c(sc2n1)CCC3 1.9 nM, O=C(OC1CCOC1=O)c1ccc(-c2nc3ccccc3s2)s1 (centres undefined) 1 nM, CCCS(=O)(=O)C(=C1Nc2ccccc2N1)S(=O)(=O)CCC 1 nM, CSc1sc(C)cc1C1C(C#N)=C(N)N(c2cccnc2)C2=C1C(=O)CCC2 (centres undefined) 18 nM, CCN(CC)C(=O)N1CCN(C(=O)c2ccc(C)cn2)CC1 1 nM, CCC(CC)c1nnc(NS(=O)(=O)Cc2ccccc2)s1 5 nM, COC(=O)c1c(NC(=O)c2cccs2)sc2c1CCCC2 1 nM, CC1CCC(NC(=O)c2ccc(N3CCCC3=O)cc2)CC1 (centres undefined) 6 nM, CCCNC(=O)Nc1ccccc1C(=O)Nc1ccc(OC)cc1 1.2 nM, COc1ccccc1-n1nnnc1S(=O)(=O)Cc1ccc(Cl)cc1 37 nM, CCN1C(=O)/C(=C2/Sc3ccccc3N2CCCS(=O)(=O)O)SC1=S 1 nM, CCCCC(=O)Nc1ccc(C(=O)NCCCn2ccnc2)cc1 2.5 nM, CCOC(=O)CNC(=O)CSc1nnc(COc2ccc(Cl)cc2)n1CC 39 nM, N#C/C=C1\Sc2ccccc2C(=O)N1CC(=O)N1CCN(S(=O)(=O)c2ccccc2)CC1 1 nM, N#CC1=C(N)C(C#N)(C#N)[C@H](c2ccsc2)[C@H]2COCC=C12 25 nM, CC(C)C[C@H](NC(=O)[C@@H]1O[C@H]1C(=O)O)C(=O)NCCCCN=C(N)N 60 nM and 51 nM, Cc1ccc2[nH]c3c(c2c1)CN(C(=O)CN1CCN(c2ccccc2)CC1)CC3 12 nM, Cc1ccc(C(C(=O)NC2CCCC2)N(Cc2ccco2)C(=O)CCC(=O)Nc2ccccn2)cc1 (centres undefined) 23 nM, CC(=O)/C(C)=N\O 34 nM, COC(=O)c1cc(C(=O)OC)cc(N2C(=O)CC(N3CCN(c4ccccc4)CC3)C2=O)c1 (centres undefined) 14 nM, CC(=O)Nc1ccc(S(=O)(=O)Nc2nc3n(n2)C(c2ccccc2)CC(=O)N3)cc1 (centres undefined) 16 nM, N#Cc1c(N)sc2c1CCN(C(=O)OCc1ccccc1)C2 36 nM, O=S(=O)(c1cccc(S(=O)(=O)N2CCC(n3nnc4ccccc43)CC2)c1)N1CCCCC1 23 nM
